Shiga inhibitor: Shiga toxin inhibition | AID 2315 | Vero cells, Shiga toxin protein synthesis inhibition reporter | 290,000 compounds, 9.2% hits | inhibition, % at 38.7 µM; in the data active = inhibition mostly above about 28%, no sharp cut-off; inactive = mostly below about 43%
Cycloheximide cs: affects cycloheximide protein synthesis inhibition readout, counter-screen; max response, %; cell reporter, cycloheximide protein synthesis inhibition counterscreen; 300,000 compounds, 12% hits; in the data active = max response mostly above about 13%, no sharp cut-off; inactive = mostly below about 14%; note: read at 38.3 µM for the half of the compounds with a filed dose
Pf growth 96h: inhibits malaria parasite growth, 96 h; P. falciparum luciferase reporter growth, 96 h; Potency, µM (doses to about 28.7 µM), hits mostly inhibitors; 320,000 compounds, 6.9% hits; AID 504834; active = well fitted inhibition curve with a large enough effect; inconclusive = small, poorly fitted or top-dose-only effect, or another doubt; inactive = no such curve, though single readings can be large or run the other way
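Erythrocytes infected with luciferase-expressing P. falciparum were dispensed at 2% hematocrit and 0.05% parasitemia (final), then incubated with compounds 96 hours at 37 C in 5% CO2. Luminescence after detection reagent addition reported growth.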
SARS PLP yeast: inhibitors of SARS-CoV papain-like protease in yeast; Potency, µM (top dose mostly 32.9 µM), hits mostly activators; S. cerevisiae expressing SARS-CoV PLpro, growth rescue; 330,000 compounds, 0.19% hits; note: nearly all actives have a fitted effect of over 55% in size
Pf growth 48h: P. falciparum growth inhibition at 48 hours (one generation) | P. falciparum luciferase growth in erythrocytes, 48 h | Potency, µM (series often up to 28.7 µM), hits mostly inhibitors | 310,000 compounds, 5.9% hits | AID 504832; active = well fitted inhibition curve with a large enough effect; inconclusive = small, poorly fitted or top-dose-only effect, or another doubt; inactive = no such curve, though single readings can be large or run the other way
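Growth was read as firefly luciferase luminescence after a 48 h, 37 C, 5% CO2 exposure of compounds to reporter-bearing P. falciparum cultures (0.1% parasitemia, 2% hematocrit final) in Albumax-supplemented RPMI 1640.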
NS1 function inh: influenza NS1 inhibition. 270,000 compounds, 0.4% hits. AID 2326. Potency, µM (titrated, usually from 46.1 µM); note: actives are rising curves; nearly all actives have a fitted effect of over 50% in size
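OD600 was taken as the measure of yeast growth restored by compound in an NS1-expressing S. cerevisiae strain. Cells had been washed out of glucose medium and diluted 1:100 into galactose -URA medium, pH 6.0.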
Large screens that a line does not name were inactive; ! = not confirmed by another sample. Shown are actives, neighbours in structure and some others; about 21% of the full set was active somewhere. Unless noted, calls come from the whole dose curve.

CCN(CC)P1(=O)OC(c2cc(OC)c(OC)c(OC)c2)=Nc2c1c(C)nn2-c1ccccc1 (stereo not drawn)	Pf growth 48h 10.4µM (no result: Pf growth 96h)
COc1ccc2oc(C(=O)NNC(=O)c3ccc(F)cc3)c(C)c2c1	none (no result: Shiga inhibitor, Cycloheximide cs, NS1 function inh)
O=C(O)c1ccc(-c2ccc(Cl)cc2Cl)o1	none (no result: Pf growth 48h)
Cc1sc2nc(SCc3ccccc3)n(Cc3ccco3)c(=O)c2c1C	NS1 function inh inconclusive
C=CCN1C(=O)C(CC(C)C)NC1=S (stereo not drawn)	Pf growth 96h 0.54µM! (no result: SARS PLP yeast, NS1 function inh)
COc1ccc(-c2noc(CN3CCC(Cc4ccccc4)CC3)n2)cc1	none (no result: Pf growth 96h)
Cc1ccc(N(C)/N=C/c2ccc(Cl)cc2Cl)nn1	Cycloheximide cs 16
C=CCN=c1scc(C)n1/N=C/c1ccc(O)c(O)c1	Shiga inhibitor 65, Cycloheximide cs 37, Pf growth 48h inconclusive (no result: NS1 function inh)
Cc1ccc(C(=O)Nc2cccc(C(F)(F)F)c2)cc1Nc1cncnc1	Pf growth 96h 12µM, NS1 function inh inconclusive
CC(CCc1ccco1)NC(=O)CSc1cc(=O)n(C)c2ccccc12 (stereo not drawn)	Pf growth 96h 4.1µM
Cc1ccc(S(=O)(=O)Nc2cc(=O)[nH]c(SCC(=O)Nc3cccc(C(F)(F)F)c3)n2)cc1	none
Cc1noc(NS(=O)(=O)c2ccc(NC(=O)c3nn(-c4ccccc4)ccc3=O)cc2)c1C	Pf growth 96h inconclusive
CC(=O)N1c2ccc(S(=O)(=O)NCCC(=O)N3CCC(C)CC3)cc2CC1C (stereo not drawn)	none
Cc1ccc(NC(=O)CN(C)C(=O)c2ccc(Cl)nc2)cc1	none
O=C(COC(=O)c1cccnc1Cl)Nc1cc(S(=O)(=O)N2CCCCC2)ccc1Cl	none
CN(C)C(=O)COc1ccc2ccc(=O)oc2c1	none
CC(C)CNc1nc(Oc2ccc(=O)[nH]n2)nc(N2CCOCC2)n1	none
Cc1ccc(NC(=S)Nc2cccc3ccccc23)cc1F	Shiga inhibitor 81, Cycloheximide cs 42, Pf growth 48h inconclusive
O=[N+]([O-])c1cccc(C=Nc2cc3c(cc2Br)OCCO3)c1	none
CC(=O)NC(c1ccco1)c1cc(Cl)c2ccc(N(C)C)nc2c1O (stereo not drawn)	Pf growth 48h inconclusive (no result: Shiga inhibitor, Cycloheximide cs, NS1 function inh)
COc1cc(OC)c(C(=O)Oc2ccc3c(c2)OCO3)cc1OC	none
COC(=O)c1ccsc1NC(=O)c1ccc2c(c1)OCCO2	none
O=C(CSc1nncc2ccccc12)Nc1ccc(C(=O)O)cc1	Cycloheximide cs 21, Pf growth 96h inconclusive
Fc1cccc(Cl)c1Cn1ncc2ccccc21	Shiga inhibitor 31.1, Cycloheximide cs 28.1
CCN(CC)C(=O)N[C@@H]1C[C@@H]2c3cccc4[nH]cc(c34)C[C@H]2N(C)C1	Pf growth 48h inconclusive, NS1 function inh inconclusive (no result: Shiga inhibitor, Cycloheximide cs, SARS PLP yeast)
C/C(=N\NC1=NCCN1)c1ccc(N)c([N+](=O)[O-])c1	Cycloheximide cs 12, Pf growth 96h inconclusive, Pf growth 48h 2.1µM
C#CCOC(=O)C[N+](C)(C)CC#Cc1ccccc1	Pf growth 96h inconclusive (no result: NS1 function inh)
COc1ccccc1C(=O)N/C(=C/c1ccco1)C(=O)Nc1cccc(C(=O)O)c1	none
COc1cccc(CC2(CO)CCCN(Cc3cc4ccccc4[nH]3)C2)c1 (stereo not drawn)	Pf growth 96h inconclusive, Pf growth 48h inconclusive
CC(C)NC(=O)c1ccc2c(=O)n(CC3CCCO3)c(=S)[nH]c2c1 (stereo not drawn)	Pf growth 96h 9.3µM (no result: NS1 function inh)
Cc1cccc(C(=O)N/N=C/c2ccoc2)c1	Shiga inhibitor 78, Cycloheximide cs 36
CCOc1ccc2oc(C(=O)OCC(=O)NCC3CCCO3)c(C)c2c1 (stereo not drawn)	none (no result: Shiga inhibitor, Cycloheximide cs, NS1 function inh)
Cc1cccc(NC(=O)CSc2nc(NS(=O)(=O)c3ccccc3)cc(=O)[nH]2)c1	Pf growth 96h 10.4µM
CCCn1c(N)c(C(=O)CSc2nc(N)cc(=O)[nH]2)c(=O)n(C)c1=O	Pf growth 96h 4.7µM, Pf growth 48h inconclusive (no result: Shiga inhibitor, Cycloheximide cs, NS1 function inh)
CCOc1ccccc1NC(=O)c1cc(=O)[nH]c2ccc(S(=O)(=O)N3CCOCC3)cc12	none (no result: Shiga inhibitor, Cycloheximide cs, Pf growth 96h, Pf growth 48h, NS1 function inh)
COc1ccc(/C=N/c2oc(-c3ccccc3)cc2C#N)cc1	Cycloheximide cs 16.2
Cc1cccc(C)c1NC(=O)[C@H](C)N	none (no result: Shiga inhibitor, Cycloheximide cs, SARS PLP yeast, NS1 function inh)
COc1ccc(-c2noc(Cc3ccccc3OC)n2)cc1	Pf growth 96h 13µM
COc1ccc(C(=O)CC(Nc2ccc([N+](=O)[O-])cc2)c2ccc(Cl)cc2)cc1 (stereo not drawn)	Cycloheximide cs 10, Pf growth 96h 9.3µM, Pf growth 48h 3.3µM
CCN(c1ccc(NC(=O)COC(=O)c2cccs2)cc1)C(C)C	Cycloheximide cs 38 (no result: Pf growth 48h)
O=C1CC(SC(=Nc2ccccc2)Nc2ccccc2)C(=O)N1c1ccc(Cl)cc1 (stereo not drawn)	Pf growth 96h inconclusive, Pf growth 48h inconclusive
Cc1ccc2nc(Cn3cc(C(F)(F)F)ccc3=O)cc(=O)n2c1	none (no result: NS1 function inh)
COc1c(O)ccc(C2NC(=O)NC(C)=C2C(=O)Nc2ccccc2C)c1[N+](=O)[O-] (stereo not drawn)	Pf growth 96h inconclusive (no result: NS1 function inh)
COc1ccc2c(c1OC)C[N+]1([O-])CCc3cc4c(cc3C1C2)OCO4 (stereo not drawn)	Pf growth 96h 4.15µM, Pf growth 48h inconclusive
Cc1cc(=O)[nH]c(N/N=C/c2ccc(Cl)cc2Cl)n1	Pf growth 96h inconclusive
O=C(CNC(=O)c1ccc([N+](=O)[O-])cc1)c1ccccc1	Shiga inhibitor 95, Cycloheximide cs 46
CN(C)C(=S)SC(=S)N(C)C	Pf growth 96h 3.4µM, Pf growth 48h 5.4µM (no result: SARS PLP yeast, NS1 function inh)
Cc1nn(-c2ccccc2)c(C)c1Cc1ccc(O)cc1	Shiga inhibitor 76.6, Cycloheximide cs 26.5
NC(=O)c1c(NC(=O)c2ccccc2C(=O)O)sc2c1CCCC2	none
Cc1ccc(C(=O)O)c(C(=O)Nc2nc(C)cs2)c1	Pf growth 96h inconclusive, Pf growth 48h inconclusive
CCCn1c(=O)cc(N)n(-c2ccc(OC(F)(F)F)cc2)c1=O	none
CCCCCC(O)(c1ccc(OCC)cc1)C(CN1CCOCC1)c1ccccc1 (stereo not drawn)	Pf growth 96h inconclusive, Pf growth 48h 2.1µM
Cc1sc2ncn(CC(=O)N3CCN(c4ccccn4)CC3)c(=O)c2c1S(=O)(=O)N1CCCCC1	none
Cc1cc(C(=O)N/N=C/C=C/c2ccccc2)n[nH]1	none
O=C(Oc1c(CN2CCOCC2)cc(Cl)c2cccnc12)c1ccccc1Br	Pf growth 96h 10µM, Pf growth 48h 1.9µM
Cc1ccc(NC(=S)NC(=O)C2CCC2)cc1C	Shiga inhibitor 101, Cycloheximide cs 53
COc1ccc(C(=O)NNC(=O)CSc2nnc(C3CC3)n2C)cc1	none
O=C(Oc1c(Cl)cc(Cl)c2cccnc12)N1CCCCC1	Pf growth 96h 5.2µM
O=C(COC(=O)c1ccccn1)c1ccc([N+](=O)[O-])cc1	Shiga inhibitor 41, Pf growth 48h inconclusive
CCN(CC)S(=O)(=O)c1ccc(N2CCOCC2)c(NC(=O)c2cc(Cl)c3c(c2)OCO3)c1	none (no result: Shiga inhibitor, Cycloheximide cs, Pf growth 96h, Pf growth 48h, NS1 function inh)
COCc1cc(CN2CCN(C)CC2)c(O)c2ncccc12	Pf growth 96h 8.3µM, SARS PLP yeast inconclusive, NS1 function inh inconclusive (no result: Pf growth 48h)
Cc1ccc(CNC(=O)CN(C)S(=O)(=O)c2ccc3c(c2)n(C)c(=O)c(=O)n3C)cc1	Pf growth 96h inconclusive
CCc1nc2ccccc2c(C(=O)OCC(=O)N(CC(C)C)c2c(N)n(Cc3ccccc3)c(=O)[nH]c2=O)c1C	Pf growth 96h 9.3µM, Pf growth 48h 12µM (no result: Shiga inhibitor, Cycloheximide cs, NS1 function inh)
COc1cc2c(cc1NC(=O)c1ccc3c(c1)OCO3)oc1ccccc12	Shiga inhibitor 92, Cycloheximide cs 41
